For 75 compounds, inhibition results are on record in PubChem BioAssay.

Values without a mark were called inactive. The rule behind the calls is not given here.

The test addresses Pantothenate synthetase (Mycobacterium tuberculosis (strain ATCC 25618 / H37Rv)) (UniProt P9WIL5). The test can be described thus: Coupled enzyme confirmation of inhibitors against recombinant Mtb PanC (AID 375).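 Note: 0% = full reaction with vehicle and 100% = no enzyme background.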 The note with it: coupled enzyme assay; at 10 µM, hits give high values.

Sequence of Pantothenate synthetase (Mycobacterium tuberculosis (strain ATCC 25618 / H37Rv)) (P9WIL5 whole entry, looked up): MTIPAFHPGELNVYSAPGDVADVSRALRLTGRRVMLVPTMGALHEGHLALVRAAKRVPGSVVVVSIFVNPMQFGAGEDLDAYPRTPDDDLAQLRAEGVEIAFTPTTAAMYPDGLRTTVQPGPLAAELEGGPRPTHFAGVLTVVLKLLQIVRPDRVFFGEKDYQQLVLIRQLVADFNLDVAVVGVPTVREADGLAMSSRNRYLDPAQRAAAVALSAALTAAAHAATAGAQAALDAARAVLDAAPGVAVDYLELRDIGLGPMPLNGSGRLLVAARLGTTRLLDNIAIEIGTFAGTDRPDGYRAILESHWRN

A word on the inhibition: it is the share of the control response that was lost under treatment. As for `Cc1ccc(N2CCN(C(=S)c3ccc(N(C)C)cc3)CC2)cc1`, the inhibition was 10%.

For the compound `NC(N)=NC(=O)c1nc(Cl)c(N)nc1N`, the inhibition was 0%.

Take `O=C(CN1C(=O)NC(Cc2ccccc2)C1=O)Nc1ccccc1` (stereo not given): the inhibition was 0%.

On to `O=C(CC(Cc1ccccc1)C(=O)O)NCCc1ccc2c(c1)OCO2` (stereo not given), for which the inhibition is 1%.

Take `CCOC(=O)N1CCN(C(=O)CSc2nnc(-c3cc(OC)cc(OC)c3)o2)CC1`: the inhibition is 0%.

For the compound `CC1NC(=O)NC1CCCCCC(=O)NCCc1ccccc1` (stereo not given), the inhibition was 2%.

For the compound `COC(=O)c1onc(C(=O)c2ccccc2)c1C(=O)OC`, the inhibition was 0%.

With `O=C(NCc1ccc2c(c1)OCO2)c1ccccn1`, the inhibition was 6%.

Take `O=C(CCCC(=O)OCC(=O)NC1CCCC1)Nc1ccccn1`: the inhibition is 4%.

Regarding `Cc1nc2ccccc2c(=O)n1CC(=O)N1CCOCC1`, the inhibition was 2%.

For the compound `COCC(C)NC(=O)CCS(=O)(=O)c1nc(-c2ccc(OC)cc2)cc(C(F)(F)F)n1` (stereo not given), the inhibition was 0%.

Turning to `Cn1nnnc1SCSc1nnnn1C`, the inhibition is 1%.

Regarding `CC(C(=O)NC(=O)NC1CCCCC1)N1CCN(c2ccccn2)CC1` (stereo not given), the inhibition is 0%.

As for `O=C1NC2(Nc3ccccc31)C(=O)Nc1ccccc12` (stereo not given), the inhibition was 0%.

Take `CCOC(=O)C1CCN(Cc2ccc(OC)c(C)c2OC)CC1`: the inhibition is 0%.

Turning to `O=C(NCCCN1CCOCC1)c1cc(-c2ccc(Cl)cc2)on1`, the inhibition is 4%.

Consider `COc1ccc(-c2nc(SC)n(S(=O)(=O)c3ccccc3)n2)cc1`, for which the inhibition is 0%.

For `Cc1cccc(Cc2nnc(NC(=O)c3cccc(S(=O)(=O)N4CCOCC4)c3)s2)c1`, the inhibition is 0%.

`CC(=O)c1ccc2c3c(cccc13)C(=O)N(c1c(C)nn(C)c1C)C2=O`: the inhibition is 0%.

As for `O=C(Cn1cnc2c(nnn2Cc2ccc(Cl)cc2)c1=O)NCC1CCCO1` (stereo not given), the inhibition was 0%.

Consider `CCOC(=O)c1[nH]c(C)c(C(=O)Nc2ccc(C)c(Cl)c2)c1C`, for which the inhibition is 9%.

On to `Cc1cc2ccccc2c(=O)n1CC(=O)N(C)c1ccc(F)cc1`, for which the inhibition was 0%.

Take `Cc1cccc(NC(=O)CCCCCN2C(=O)c3ccccc3C2=O)n1`: the inhibition is 0%.

Regarding `CCOC(=O)Cc1csc(/C(=N/O)C(N)=O)n1`, the inhibition is 3%.

In the case of `CCOC(=O)c1[nH]cc(-c2ccccc2)c1N1CCOCC1`, the inhibition is 0%.

As for `CCOc1ccc2cc(C#N)c(SCC(=O)N3CCC(C)CC3)nc2c1`, the inhibition was 10%.

Turning to `CC1(C)NC(=O)N(CC(O)COc2ccc(-c3ccccc3)cc2)C1=O` (stereo not given), the inhibition is 0%.

As to `Cc1ccc(Cn2c(SCCN3CCCCC3)nc3c2c(=O)[nH]c(=O)n3C)cc1`, the inhibition is 2%.

Turning to `CC(=O)NC(C)C(=O)OCc1ccc(Cl)cc1Cl` (stereo not given), the inhibition was 0%.

Consider `O=C(COc1ccccc1Cl)NCc1ccco1`, for which the inhibition was 3%.

`COc1ccccc1N(CC(=O)NCc1ccccc1)S(C)(=O)=O`: the inhibition is 0%.

Regarding `CCOC(=O)c1ccccc1NC(=O)N1CCn2c(C)ccc2C1CC` (stereo not given), the inhibition was 2%.

`CC(C)COC(=O)NCC12C=CC(O1)C1C(=O)N(c3ccc(Cl)cc3)C(=O)C12` (stereo not given): the inhibition is 0%.

`CN(C)c1nc(N)nc(-c2nc3ccccc3s2)n1`: the inhibition was 0%.

Turning to `N#CCCn1cnc2ccccc21`, the inhibition is 0%.

`COC(=O)C1=C(C)C(c2cccs2)NC(=O)N1C` (stereo not given): the inhibition was 0%.

In the case of `CC(=O)OCC(=O)[C@H]1CC[C@H]2[C@@H]3CCC4=CC(=O)CC[C@]4(C)[C@H]3CC[C@]12C`, the inhibition is 1%.

With `O=C(NCCN1CCOCC1)c1ccc(CS(=O)(=O)Cc2ccccc2F)o1`, the inhibition was 2%.

Take `NC(=O)C1CCN(c2nc(-c3ccccc3)nc3ccccc23)CC1`: the inhibition was 0%.

`COc1ccccc1S(=O)(=O)n1cc(Cc2ccccc2)c(N)n1`: the inhibition was 0%.

Take `CCOC(=O)N1CCN(S(=O)(=O)c2cc(Cl)c(OC)cc2Cl)CC1`: the inhibition was 0%.

`CCOC(=O)Cn1nnc(-c2ccc(SC)cc2)n1`: the inhibition is 0%.

In the case of `Cc1ccc(C)c(N2CCN(C(=O)C3CCN(S(=O)(=O)c4c(C)noc4C)CC3)CC2)c1`, the inhibition was 4%.

For `Cn1c(=O)c2c(nc(NCc3ccc4c(c3)OCO4)n2Cc2ccccc2F)n(C)c1=O`, the inhibition is 3%.

With `CCOC(=O)N1CCC(NC(=O)c2ccc3c(c2)N(C)CCS3)CC1`, the inhibition is 6%.

Turning to `c1ccc2c(c1)c1c3n2CCNC3CCC1` (stereo not given), the inhibition is 0%.

For `CCN(CC)Cc1nc2c(c(=O)[nH]1)C1(CCCCC1)Cc1ccccc1-2`, the inhibition is 3%.

Turning to `Cc1cccc(-n2ncc3c(NCc4ccccn4)ncnc32)c1`, the inhibition is 6%.

As to `CC1(C)CC2CC(C)(CN2S(=O)(=O)c2ccc(N)cc2)C1` (stereo not given), the inhibition is 0%.

Consider `CCN(CC)CCCN1C(=O)C(=O)/C(=C(/O)c2ccc(C)cc2)C1c1ccccn1` (stereo not given), for which the inhibition was 3%.

Take `O=C(CN1CCCCCC1)OCCN=C1NS(=O)(=O)c2ccccc21`: the inhibition is 0%.

On to `N#Cc1c(-c2ccccc2)nc(SCc2nc(N)nc(N3CCCCC3)n2)[nH]c1=O`, for which the inhibition is 9%.

Take `CCOC(=O)c1sc(C)c2c1NC(C)(c1cccs1)NC2=O` (stereo not given): the inhibition was 4%.

Regarding `CCOC(=O)C1CCN(c2c(Nc3ccc4c(c3)OCCO4)c(=O)c2=O)CC1`, the inhibition is 0%.

Consider `COC(=O)c1cc(S(=O)(=O)N2CCOCC2)c(N2CCOCC2)cc1N1CCOCC1`, for which the inhibition was 2%.

For the compound `Cn1nnnc1SCC(=O)N1CCN(c2ccccc2)CC1`, the inhibition is 0%.

Regarding `CSC1=N/C(=C\C=C\c2cccs2)C(=O)S1`, the inhibition was 1%.

Consider `COc1cc(NS(=O)(=O)c2ccc(N)cc2)nc(OC)n1`, for which the inhibition was 0%.

`O=C1c2ccccc2C(Nc2ccc(F)cc2F)N1CCN1CCOCC1` (stereo not given): the inhibition was 0%.

In the case of `COc1ccc(C2N(C(=O)c3ccccc3)CCN2C(=O)c2ccccc2)cc1`, the inhibition was 0%.

With `CCOCCCNC(=O)C1CCN(C(=O)Nc2ccc(Cl)cc2)CC1`, the inhibition was 3%.

For `COc1cc(C2c3c(n[nH]c3C)C(=O)N2c2ccc(Br)cc2)ccc1O` (stereo not given), the inhibition is 4%.

With `Cc1ccc(N(CC(O)CN2CCCC2)S(=O)(=O)c2ccc(C)cc2)cc1` (stereo not given), the inhibition is 0%.

As for `Cc1ccc(S(=O)(=O)N2CCN(C(=O)c3cc(=O)[nH]c4ccccc34)CC2)c(C)c1`, the inhibition was 3%.

Consider `COC(=O)C1=C(C)NC(C)=C(C(=O)OC)C1c1cc2cc(C)ccc2[nH]c1=O`, for which the inhibition was 3%.

Regarding `COC(=O)Cn1c(C)nc2c(sc3nc(C)cc(C)c32)c1=O`, the inhibition is 3%.

On to `O=C(CCCN1C(=O)c2ccccc2C1=O)NCc1cccnc1`, for which the inhibition is 3%.

For `O=C(N1CCOCC1)N1CCC(NC(=O)C23CC4CC(CC(C4)C2)C3)CC1`, the inhibition was 0%.

In the case of `CC(C)COC(=O)C1[C@H]2C(=O)N(Cc3cccs3)C[C@]23C=C[C@H]1O3` (stereo not given in full), the inhibition was 1%.

With `CCCS(=O)(=O)Nc1c(C(=O)O)[nH]c2ccccc12`, the inhibition is 0%.

Consider `Cc1cn([C@H]2C=C[C@@H](CO)O2)c(=O)[nH]c1=O`, for which the inhibition is 0%.

For `CCOc1ccc(/C=N/n2cnnc2)cc1`, the inhibition was 3%.

As for `Cn1c(=O)n(C)c2cc(NC(=O)C(F)(F)F)ccc21`, the inhibition was 0%.

As for `CCn1c(=O)c(C(=O)NCCc2ccccc2)c(O)c2ccccc21`, the inhibition was 0%.

For `C=CCC1(O)C(=O)Nc2ccccc21` (stereo not given), the inhibition was 0%.
